In the supplement of paper PMC8540655:
A number with no mark means an inactive call.

Tested on: Aedes aegypti larvae
Assay: larval motility relative to same well at 0 h (fraction); higher = more motile (less active compound), active = 0.4 or less
Conditions: 10 µM
Outline: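 Aedes aegypti larvae were hatched at 25 °C in pond salt solution with yeast, collected after 18–24 h, and dispensed at about 10 per well (100 µL) in 96-well plates. Compounds were tested at 10 µM in 1% v/v DMSO, and each plate carried solvent and larvicide control wells. INVAPP movies of 200 frames at 100 ms intervals were recorded at 0, 2 and 24 h, and each value is the median of three independent larval batches. Relative motility is each well's score divided by that same well's starting score.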

Structure (SMILES) | larval motility (2 h) | larval motility (24 h)
C=C(C)n1c(=O)n(Cc2ccccc2C)c2ccccc21 | 1.39 | 0.851
CC(N)C(=O)NC(CCCCN)C(=O)NC(CCCNC(=N)N)C(=O)NC(Cc1c[nH]cn1)C(=O)NC(Cc1c[nH]cn1)C(=O)NCC(=O)NC(Cc1ccc(O)cc1)C(=O)NC(CCCCN)C(=O)NC(CCCNC(=N)N)C(=O)NC(CCCCN)C(=O)NC(Cc1ccccc1)C(=O)NC(Cc1c[nH]cn1)C(N)=O (stereo not given) | 0.858 | 1.19
CCOCc1nc2c(N)nc3ccccc3c2n1CC(C)(C)O | 1.09 | 0.906
NC(=O)[C@@H]1CC[C@@H]2CN1C(=O)N2OS(=O)(=O)O | 1.06 | 1.3
Cc1nc2ccc(Cl)cc2c(-c2ccccc2)c1CC(=O)O | 0.615 | 1.02
CN(C)CC(=O)Nc1ccc2[nH]c(=O)c3ccccc3c2c1 | 0.338 (active) | 0.463
O=C(Nc1ncc(Cc2cccc3ccccc23)s1)C1CCCCC1 | 1.07 | 1.56
FC(F)(F)Oc1ccc(Nc2ccc3cccc(Cl)c3n2)cc1 | 0.563 | 0.29 (active)
Cc1c(OCC(F)(F)F)ccnc1CS(=O)c1nc2ccccc2[nH]1 (stereo not given) | 1.17 | 1.38
CCc1cc(Nc2cc(=O)n(CCN3CCN(C(=O)c4ccccc4)CC3)c(=O)[nH]2)ccc1C | 1.11 | 1.07
